Measured values reported in PubChem BioAssay AID1159580 (chemical genetic matrix, 2015).
The whole screen tested about 5,500 compounds, of which about 2,000 (36%) were called active. Inconclusive results (about 18%) are left out. No stated cut-off is given here; in the data, active means normalized growth mostly below about 0.91 (no sharp cut-off); inconclusive means no clear call, values can overlap the other calls; inactive means mostly above about 0.92. The list shows a part of the results.

Assay: chemical genetic growth profiling, strain panel (AID 1159580);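 further: tested at 20 µM; growth read once vehicle control cultures reached saturation at 30 °C; 1 = growth at the plate median or of vehicle wells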
Conditions: growth OD

Measured: normalized growth

CCC(=O)OC1[C@@H]2CC3=C4CC(=O)O[C@@H](c5ccoc5)[C@]4(C)CCC3[C@@](C)(C2=O)[C@@H](CC(=O)OC)C1(C)C (stereo partly specified)
inactive: S. cerevisiae deletion strains, locus YJR066W, strain TOR1, stronger effect = lower value 0.936 | S. cerevisiae deletion strains, locus YKL009W, strain mrt4, stronger effect = lower value 1 | S. cerevisiae deletion strains, locus YKL068W, stronger effect = lower value 1.01 | S. cerevisiae deletion strains, locus YKL085W, strain MDH1 (second series), stronger effect = lower value 1 | S. cerevisiae deletion strains, locus YKL085W, strain MDH1, stronger effect = lower value 1 | S. cerevisiae deletion strains, locus YKL160W, strain elf1, stronger effect = lower value 1.01 | S. cerevisiae deletion strains, locus YKL190W, strain CNB1, stronger effect = lower value 0.999 | S. cerevisiae deletion strains, locus YKR001C, strain vps1, stronger effect = lower value 1.02 | S. cerevisiae deletion strains, locus YKR026C, strain gcn3, stronger effect = lower value 0.991 | S. cerevisiae deletion strains, locus YKR091W, strain srl3, stronger effect = lower value 0.984 | S. cerevisiae deletion strains, locus YLL001W, strain dnm1, stronger effect = lower value 1 | S. cerevisiae deletion strains, locus YLL026W, stronger effect = lower value 0.988 | S. cerevisiae deletion strains, locus YLL041C, strain sdh2, stronger effect = lower value 0.992 | S. cerevisiae deletion strains, locus YLR027C, strain aat2, stronger effect = lower value 0.992 | S. cerevisiae deletion strains, locus YLR039C, strain RIC1, stronger effect = lower value 0.884 | S. cerevisiae deletion strains, locus YLR058C, strain SHM2, stronger effect = lower value 1 | S. cerevisiae deletion strains, locus YLR102C, strain apc9, stronger effect = lower value 1.02 | S. cerevisiae deletion strains, locus YLR113W, strain HOG1, stronger effect = lower value 1.01 | S. cerevisiae deletion strains, locus YLR221C, strain rsa3, stronger effect = lower value 0.985 | S. cerevisiae deletion strains, locus YLR258W, strain gsy2, stronger effect = lower value 1.01 | S. cerevisiae deletion strains, locus YLR262C, strain YPT6 (second series), stronger effect = lower value 0.908 | S. cerevisiae deletion strains, locus YLR262C, strain YPT6, stronger effect = lower value 0.782 | S. cerevisiae deletion strains, locus YLR268W, strain sec22, stronger effect = lower value 0.997 | S. cerevisiae deletion strains, locus YLR320W, strain mms22, stronger effect = lower value 0.976 | S. cerevisiae deletion strains, locus YLR342W, strain FKS1, stronger effect = lower value 0.981 | S. cerevisiae deletion strains, locus YLR357W, strain rsc2, stronger effect = lower value 1.03 | S. cerevisiae deletion strains, locus YLR370C, strain arc18, stronger effect = lower value 0.983 | S. cerevisiae deletion strains, locus YLR371W, strain rom2, stronger effect = lower value 1.01 | S. cerevisiae deletion strains, locus YLR384C, strain iki3, stronger effect = lower value 1 | S. cerevisiae deletion strains, locus YLR418C, strain cdc73, stronger effect = lower value 1.03 | S. cerevisiae deletion strains, locus YML016C, strain PPZ1, stronger effect = lower value 1 | S. cerevisiae deletion strains, locus YML032C, strain rad52, stronger effect = lower value 1.02 | S. cerevisiae deletion strains, locus YML120C, strain ndi1, stronger effect = lower value 0.999 | S. cerevisiae deletion strains, locus YML124C, strain tub3, stronger effect = lower value 1.01 | S. cerevisiae deletion strains, locus YMR058W, strain fet3, stronger effect = lower value 0.994 | S. cerevisiae deletion strains, locus YMR078C, strain ctf18, stronger effect = lower value 1.02 | S. cerevisiae deletion strains, locus YMR125W, strain sto1, stronger effect = lower value 0.996 | S. cerevisiae deletion strains, locus YMR129W, stronger effect = lower value 0.998 | S. cerevisiae deletion strains, locus YMR205C, strain PFK2, stronger effect = lower value 0.995 | S. cerevisiae deletion strains, locus YMR223W, strain ubp8, stronger effect = lower value 1.01 | S. cerevisiae deletion strains, locus YMR231W, strain pep5, stronger effect = lower value 0.955 | S. cerevisiae deletion strains, locus YMR307W, strain GAS1, stronger effect = lower value 0.842 | S. cerevisiae deletion strains, locus YNL067W, strain RPL9B, stronger effect = lower value 1.01 | S. cerevisiae deletion strains, locus YNL071W, strain lat1, stronger effect = lower value 0.993 | S. cerevisiae deletion strains, locus YNL153C, strain GIM3, stronger effect = lower value 1.02 | S. cerevisiae deletion strains, locus YNL183C, strain NPR1, stronger effect = lower value 0.946 | S. cerevisiae deletion strains, locus YNL209W, strain ssb2, stronger effect = lower value 1 | S. cerevisiae deletion strains, locus YNL233W, strain BNI4, stronger effect = lower value 0.954 | S. cerevisiae deletion strains, locus YNL248C, strain rpa49, stronger effect = lower value 0.992 | S. cerevisiae deletion strains, locus YNL250W, strain rad50, stronger effect = lower value 1.01 | S. cerevisiae deletion strains, locus YNL271C, strain bni1, stronger effect = lower value 1.01 | S. cerevisiae deletion strains, locus YNL298W, strain CLA4, stronger effect = lower value 1.03 | S. cerevisiae deletion strains, locus YNL307C, strain MCK1, stronger effect = lower value 1.01 | S. cerevisiae deletion strains, locus YNL322C, strain KRE1 (second series), stronger effect = lower value 0.996 | S. cerevisiae deletion strains, locus YNL322C, strain KRE1, stronger effect = lower value 0.992 | S. cerevisiae deletion strains, locus YNR049C, strain mso1, stronger effect = lower value 0.989 | S. cerevisiae deletion strains, locus YNR052C, strain pop2, stronger effect = lower value 1.03 | S. cerevisiae deletion strains, locus YOL012C, strain htz1 1.24 | S. cerevisiae deletion strains, locus YOL147C, strain pex11, stronger effect = lower value 1.02 | S. cerevisiae deletion strains, locus YOR001W, strain rrp6, stronger effect = lower value 0.994 | S. cerevisiae deletion strains, locus YOR061W, strain CKA2, stronger effect = lower value 0.996 | S. cerevisiae deletion strains, locus YOR069W, strain VPS5, stronger effect = lower value 1 | S. cerevisiae deletion strains, locus YOR070C, strain gyp1, stronger effect = lower value 0.988 | S. cerevisiae deletion strains, locus YOR080W, strain dia2, stronger effect = lower value 0.981 | S. cerevisiae deletion strains, locus YOR083W, strain WHI5, stronger effect = lower value 1.02 | S. cerevisiae deletion strains, locus YOR106W, strain vam3, stronger effect = lower value 1.03 | S. cerevisiae deletion strains, locus YOR136W, strain idh2, stronger effect = lower value 1.02 | S. cerevisiae deletion strains, locus YOR144C, strain elg1, stronger effect = lower value 1.01 | S. cerevisiae deletion strains, locus YOR184W, strain ser1, stronger effect = lower value 0.989 | S. cerevisiae deletion strains, locus YOR231W, strain MKK1, stronger effect = lower value 1.01 | S. cerevisiae deletion strains, locus YOR265W, strain rbl2, stronger effect = lower value 0.994 | S. cerevisiae deletion strains, locus YOR270C, strain vph1, stronger effect = lower value 0.858 | S. cerevisiae deletion strains, locus YOR290C, strain snf2, stronger effect = lower value 0.996 | S. cerevisiae deletion strains, locus YOR316C, strain cot1, stronger effect = lower value 1.01 | S. cerevisiae deletion strains, locus YPL051W, strain arl3, stronger effect = lower value 0.982 | S. cerevisiae deletion strains, locus YPL055C, strain LGE1, stronger effect = lower value 1.01 | S. cerevisiae deletion strains, locus YPL078C, strain atp4, stronger effect = lower value 1.02 | S. cerevisiae deletion strains, locus YPL106C, strain sse1, stronger effect = lower value 1.04 | S. cerevisiae deletion strains, locus YPL240C, strain hsp82, stronger effect = lower value 0.99 | S. cerevisiae deletion strains, locus YPL256C, strain CLN2, stronger effect = lower value 0.983 | S. cerevisiae deletion strains, locus YPR119W, strain clb2, stronger effect = lower value 1.01 | S. cerevisiae deletion strains, locus YPR141C, strain kar3, stronger effect = lower value 1.01 | S. cerevisiae deletion strains, locus YPR163C, strain tif3, stronger effect = lower value 1.01 | S. cerevisiae deletion strains, locus YPR167C, strain met16, stronger effect = lower value 0.998 | S. cerevisiae deletion strains, strain wtn01, stronger effect = lower value 1.07 | S. cerevisiae strains, strain wild type, stronger effect = lower value 0.976
